# From ChEMBL document CHEMBL3433997, “St. Jude Leishmania screening dataset” (2016)
# Key:
# Type in all cases: functional
# [1] = target: Solute carrier family 2, facilitated glucose transporter member 1 (Homo sapiens) (UniProt P11166); test: ST_JUDE_LEISH: Cytotoxicity at 2uM final concentration against transgenic Leishmania Mexicana promastigotes LmGLUT1 that are glucose transport deficient and complemented with the human glucose transporter GLUT1. Activity is measured by DNA content using SYBR green in vitro
# [2] = target: Hexose transporter 1 (Plasmodium falciparum) (UniProt O97467); test: ST_JUDE_LEISH: Cytotoxicity at 2uM final concentration against transgenic Leishmania Mexicana promastigotes LmPfHT that are glucose transport deficient and complemented with the Plasmodium falciparum hexose transporter. Activity is measured by DNA content using SYBR green in vitro
# [3] = target: Glucose transporter (Leishmania mexicana) (UniProt O61059); test: ST_JUDE_LEISH: Cytotoxicity at 2uM final concentration against transgenic Leishmania Mexicana promastigotes LmGT2 that are glucose transport deficient and complemented with the L. Mexicana glucose transporter 2. Activity is measured by DNA content using SYBR green in vitro
# Solute carrier family 2, facilitated glucose transporter member 1 (Homo sapiens), sequence (P11166 whole entry): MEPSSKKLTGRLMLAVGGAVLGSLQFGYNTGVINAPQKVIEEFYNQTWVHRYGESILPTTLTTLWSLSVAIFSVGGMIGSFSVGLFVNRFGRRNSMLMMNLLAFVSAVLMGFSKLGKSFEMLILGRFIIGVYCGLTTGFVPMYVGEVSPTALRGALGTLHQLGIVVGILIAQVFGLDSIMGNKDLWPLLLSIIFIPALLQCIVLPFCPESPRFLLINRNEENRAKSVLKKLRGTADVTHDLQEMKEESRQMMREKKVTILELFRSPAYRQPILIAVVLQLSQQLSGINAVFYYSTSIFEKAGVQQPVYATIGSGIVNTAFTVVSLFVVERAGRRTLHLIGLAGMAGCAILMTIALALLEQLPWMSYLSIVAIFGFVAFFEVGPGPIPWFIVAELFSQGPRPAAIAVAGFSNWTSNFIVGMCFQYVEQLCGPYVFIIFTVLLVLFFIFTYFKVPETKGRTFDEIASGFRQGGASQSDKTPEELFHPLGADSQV
SMILES,inhibition [1],inhibition [2],inhibition [3]
COc1ccc2nc(N3CCNCC3)nc(NCCCc3ccccc3)c2c1,5.1%,2.65%,0%
COc1ccc2nc(Nc3nc4cnccc4[nH]3)sc2c1,4.17%,4.93%,5.34%
COc1cc2nccc(Nc3ccc4c(cnn4Cc4cccc(F)c4)c3)c2cc1OC,6.91%,4.66%,1.56%
Cc1cc2ncn(-c3nccc(NCc4ccc(F)c(C)c4)n3)c2cc1C,4%,4.86%,2.52%
COc1ccc(CNC(=N)Nc2nc(-c3ccc(OCCCn4ccnc4)cc3)cs2)cc1,10.6%,7.44%,2.73%
COc1ccc(NS(=O)(=O)c2ccccc2Br)cc1N1CCN(C)CC1,0.24%,-0.27%,3.86%
CCCCN1CCCC[C@H]1[C@@H](O)c1ccnc2ccc(OCC)cc12,2.63%,3.12%,3.68%
CCOc1ccc(-c2n[nH]c(C(F)(F)F)c2-c2ccccc2OC)c(O)c1,2.44%,1.89%,1.29%
CC(C)CN1CCN(c2nc(C#N)c3c(c2C(=S)NC2CCCCC2)CC(C)(C)OC3)CC1,0.49%,-1.31%,-1.75%
O=C(CSc1nc2ccc([N+](=O)[O-])cc2s1)Nc1ccccc1-c1ccccc1,-0.42%,-0.44%,-1.03%
COc1ccc(-c2nc(NC(=O)CS(=O)(=O)c3ccc(F)cc3)sc2C)cc1,8.03%,4.52%,2.47%
COc1ccc(C2C(C(=O)Nc3ccc4c(c3)OCO4)c3cc(OC)c(OC)cc3C(=O)N2C)cc1 (stereo not drawn),2.12%,1.73%,0.53%
CC(=O)Nc1ccc(OCCCCN(Cc2ccccc2OC(F)(F)F)c2ccc(C(F)(F)F)c(C#N)c2)c(Cl)c1,1.46%,4.12%,7.95%
COc1ccc2nccc([C@@H](O)CN3CCC(NC(=O)C(c4cccs4)N4CCN(c5ccc(F)cc5)CC4)CC3)c2c1 (stereo partly drawn),5%,3.71%,4.65%
COc1ccc(C=NNc2nc(O)cc(-c3ccccc3)n2)cc1OC,1.33%,-1.28%,-1.28%
CC(NC(=O)c1ccc(O)c(-c2ccc(Cl)c(Cl)c2)c1)C(=O)NC1CCCCC1 (stereo not drawn),5.53%,4.55%,5.71%
COc1ccc(-c2nc3cccnc3n2CC(=O)Nc2c(C)cc(C)cc2C)c(OC)c1,-0.28%,-1.73%,1.82%
CN1CCN(c2cc3c(Nc4ccc5c(cnn5Cc5ccccc5)c4)ncnc3cn2)CC1,1.33%,2.08%,2.17%
NC1CCCN(Cc2cccc(-c3ccc(-c4nc5cc(C(F)(F)F)ccc5[nH]4)cc3)c2)C1 (stereo not drawn),2.3%,0.39%,2.55%
COc1cc2nc(N3CCC(CNC(=O)c4ccc(-c5ccc(-c6noc(C)n6)cc5)cc4)CC3)nc(N)c2cc1OC,64.1%,45.5%,41.6%
COC(=O)c1cccc(CNCc2ccc(-c3ccc(-c4nc5cc(C(F)(F)F)ccc5[nH]4)s3)cc2)c1,1.72%,2.29%,0.84%
Cc1cccc2nc(-c3cccc(-c4ccc(NC(=O)C(C)CN5CCN(C)CC5)cc4)c3)[nH]c12 (stereo not drawn),1.5%,0.53%,3.85%
CC(=O)Oc1c(C(=O)C2CCC(C(C)(C)C)CC2)c(OC(C)=O)c2ccccc2c1OC(C)=O (stereo not drawn),8.82%,11.5%,7.73%
NC1=NC2(CCCCC2)N(OCCCCCCN2C(=O)c3ccccc3C2=O)C(N)=N1,12.9%,7.88%,11.2%

SMILES,inhibition [1],inhibition [2],inhibition [3]
CCOC(=O)C1=C(C)NC(C)=C(C(=O)OCC)C1(C(=O)OCc1ccccc1)c1cccc(C(F)(F)F)c1,2.88%,3.39%,4.11%
Cc1[nH]c(C)c(-c2ccc(-c3ccc(OC(F)(F)F)cc3)cc2)c(=O)c1Br,2.4%,4.25%,3.37%
COc1ccccc1-c1nc2nc(N)nc(N)c2nc1-c1ccccc1OC,0.82%,1.25%,1.01%
NS(=O)(=O)CCc1cccc(Nc2nccc(-c3c(-c4cccc(NC(=O)c5c(F)cccc5F)c4)nn4ccccc34)n2)c1,4.25%,8.18%,1.61%
Cc1ccc(C(=O)Cn2nc(-c3ccc(C)c(S(=O)(=O)N4CCCCC4)c3)ccc2=O)cc1,8.67%,12.3%,6.75%
Cc1ccc(C(CC(=O)Nc2nccs2)c2ccc(OC(C)C)cc2)cc1 (stereo not drawn),-1.83%,0.63%,-1.31%
CN1CCC(N(Cc2ccc(-c3ccc(C(F)(F)F)cc3)cc2)C(=O)Cn2c(SCc3cccc(F)c3F)cc(=O)c3c2CCC3)CC1,-1.29%,0.12%,1.56%
COc1ccc2nc(NC(N)=NC(=O)Nc3ccccc3)nc(C)c2c1,2.55%,2.15%,0.15%
O=C(Nc1cccc(CN2CCCN(Cc3ccccc3)CC2)c1)c1cc2ccccc2s1,1.27%,1.24%,-4.49%
CCc1cn2c3c(cc(C(=O)N[C@@H](Cc4ccccc4)[C@H](O)CNC4CCOCC4)cc13)N(C)S(=O)(=O)C2,0.25%,1.65%,-0.23%
Cc1ccc(NC(=N)Nc2ncccc2OCc2c(F)cccc2Cl)cc1,7.2%,7.97%,5.56%
COc1cc(CCNC(=O)Cc2ccc3ccccc3c2)ccc1OCc1ccccc1,1.9%,1.88%,0.92%
Cc1cnc(NCC2CCCCC2)nc1NCC(=O)Nc1ccccc1,4.2%,4.34%,6.18%
CC(=O)Oc1cc(C)ccc1C1CCN(CCCCNC(=O)c2ccc(NC(=O)c3ccc(Cl)cc3)cc2)CC1,1.6%,1.07%,1.52%
NC1CCCN(Cc2ccc(-c3ccc(-c4nc5ccccc5[nH]4)s3)cc2)C1 (stereo not drawn),8.95%,5.92%,9.09%
Nc1ncc(-c2cn[nH]c2)cc1-c1nc2cc(Cl)cnc2[nH]1,3.35%,1.4%,1.93%
CCOC(=O)CCCOc1c(OC)cc(Cc2cnc(N)nc2N)cc1OC,-1.3%,-0.68%,-2.34%
CCOc1ccc2ccccc2c1CNCCCCCCNCc1c(OCC)ccc2ccccc12,7.3%,6.69%,4.92%
CN(C)CC(O)COc1ccc(Nc2ncc([N+](=O)[O-])c(Nc3ccccc3O)n2)cc1 (stereo not drawn),2.66%,3.7%,1.45%
COc1cc2nc(C)nc(Nc3cccc(Br)c3)c2cc1OC,-0.77%,-0.52%,-0.03%
CC(C)Cc1cnc2nc(N)nc(N)c2c1,1.42%,2.76%,1.4%
Nc1c2c(nc3ccc(Oc4ccc(Cl)cc4)cc13)CCCC2,60.9%,70.5%,40.5%
Cc1cc(NC2CCCC2)nc(Nc2ccccc2F)n1,11.8%,4.74%,2.95%
Cc1cccc2nc(-c3ccc(-c4ccc(CNCc5ccccc5)cc4)cc3)[nH]c12,3.54%,3.32%,4.35%

SMILES,inhibition [1],inhibition [2],inhibition [3]
Cc1nn(C2CCS(=O)(=O)C2)c(C)c1C1Nc2ccccc2C(=O)N1Cc1ccc2c(c1)OCO2 (stereo not drawn),-0.66%,-0.19%,-1.17%
O=C(Nc1ccc(OC2CCN(Cc3ccccc3)CC2)c(Cl)c1)c1ccco1,8.6%,10.1%,8.63%
CNC(=O)c1cnc(Nc2ccc(N3CCN(C)CC3)cc2)nc1Nc1cccc([N+](=O)[O-])c1,2.86%,-0.17%,1.22%
CC(C)c1ccc(C(NC(=O)C2CCCCC2)c2ccc3cccnc3c2O)cc1 (stereo not drawn),-0.43%,-0.57%,-1%
O=[N+]([O-])c1cc2c(cc1C=NNc1nc(=Nc3ccccc3)[nH]c(=Nc3ccccc3)[nH]1)OCO2,1.53%,1.47%,-2.69%
Fc1cccc(CNc2ncc(-c3ccsc3)c(-c3nccs3)n2)c1,1.64%,1.96%,2%
N#Cc1ccc(N2CCN(Cc3cccc(-c4cccc(-c5nc6cc(F)ccc6[nH]5)c4)c3)CC2)nc1,3.5%,5.99%,3.65%
O=C(Cc1c[nH]cn1)Nc1ccc(-c2ccc(-c3nc4ccccc4[nH]3)s2)cc1,4.05%,5.17%,1.71%
CCOc1cc(C(=O)N[C@@H](Cc2ccccc2)[C@H](O)CNC(C)(C)c2cccc(OC)c2)cc(N2CCCS2(=O)=O)c1,2.48%,-0.71%,0.74%
O=C(NCc1ccc(C(=O)NC2CCCCCC2)cc1)c1ccc(O)c(-c2ccc(Cl)c(Cl)c2)c1,1.17%,1.13%,0.44%
O=C(NCCc1ccc(Cl)c(Cl)c1)[C@@H]1CCCN1C(=O)c1ccc(O)c(-c2ccc(Cl)c(Cl)c2)c1,-1.56%,-0.69%,-1.51%
c1cc(CN2CCN(CCN3CCOCC3)CC2)cc(-c2cccc(-c3nc4ccccc4[nH]3)c2)c1,-0.34%,-0.24%,-1.97%
Cc1cccc2nc(-c3ccc(-c4cccc(NC(=O)Cc5c[nH]cn5)c4)cc3)[nH]c12,1.52%,3.26%,-1.21%
CCC(C)c1cnc2nc(N)nc(N)c2c1C (stereo not drawn),1.18%,1.66%,2.42%
CCOC(=O)c1ccc(N2CCCCC2)c(NC(=O)C(Cl)(Cl)Cl)c1,-2.66%,-0.39%,-1.19%
FC(F)(F)COc1c(CCNCCCCNCCc2ccc3ccccc3c2OCC(F)(F)F)ccc2ccccc12,105%,103%,108%
O=[N+]([O-])c1ccc(C(O)P(=O)(c2ccccc2)c2ccccc2)cc1 (stereo not drawn),-0.33%,-0.85%,-0.11%
COc1ccccc1C1CC(c2ccccc2)=NN1C(=O)c1ccccc1 (stereo not drawn),-3.13%,-0.25%,-0.28%
CC(C)CN(C)Cc1ccc(-c2ccc(-c3nc4ccccc4[nH]3)s2)cc1,-1.24%,-0.64%,-1.65%
CC(C)(C)OC(=O)N[C@@H](Cc1ccccc1)C(=O)Nc1cccc(-c2cccc(NC(=O)[C@H](Cc3ccccc3)NC(=O)OC(C)(C)C)c2)c1,0.62%,0.21%,0.33%
CC[C@H](C)CNC(=O)c1ccnc(-c2ccc(CNC3Cc4ccccc4C3)cc2)c1,0.15%,0.08%,-0.69%
CCC(=Cc1cccc([N+](=O)[O-])c1)C(=O)NCC1CCN(c2nc3cc(OC)c(OC)cc3c(=N)[nH]2)CC1,5.64%,7.07%,6.83%
CCC[C@@H]([C@@H](CC(C)C)C(=O)N[C@H](C(=O)Nc1nccs1)C(C)(C)SCCNC(=O)OCC)N(O)C=O,2.68%,4.73%,3.58%
